TDP43 rescue: inhibitors of TDP-43 toxicity in yeast; TDP-43 expressing yeast growth rescue, BacTiter-Glo, 24 h; Potency, µM (titrated, usually from 46.1 µM), inactives show top-dose growth rescue (activation), actives largely listed as activators; 410,000 tested, 1.8% active; AID 652104; further: % of control where 0% means no effect; nearly all actives have a fitted effect of over 50% in size
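Readout is BacTiter-Glo luminescence of cell growth, so inhibitors register as activators. TDP-43-expressing yeast at OD600=0.02 in galactose medium, after raffinose pregrowth to mid-log, were incubated with compound for 24 hr at 30 deg C.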
aSyn rescue: rescues yeast growth from alpha-synuclein toxicity; Potency, µM (highest dose often 46.1 µM), without a hit: top-dose growth rescue (activation), actives largely listed as activators; 370,000 tested, 0.14% active; Yeast expressing alpha-synuclein, growth rescue, BacTiter-Glo, 24 h; AID 652106; further: % of control where 0% means no effect; nearly all actives have a fitted effect of over 65% in size
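Rescue of yeast growth: cells expressing toxic alpha-synuclein, induced in galactose at OD600 0.02, incubated with compound 24 h at 30 C. ATP luminescence quantified growth; inhibitors of toxicity appear as activators.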
FUS suppressor: suppressors of FUS proteinopathy in yeast; 390,000 tested, 0.24% active; S. cerevisiae FUS-expressing, growth rescue, OD600, 24 h; Potency, µM (highest dose often 76.6 µM), most hits filed as activators;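 further: plate controls were DMSO vehicle for no effect and reference control for full effect; nearly all actives have a fitted effect of over 55% in size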
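Galactose (2%) drives FUS expression in yeast precultured in raffinose; seeding density OD 0.005. Test compounds incubated 24hr at 30C and 99% humidity before absorbance at 600 nm was measured.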
Abeta rescue: A-beta toxicity reversal in yeast. AID 1347071. yeast expressing A-beta42, growth rescue, OD600, 48 h; response scale: 0% DMSO, 100% iron-clioquinol control. 410,000 tested, 0.063% active. Potency, µM (series often up to 46.1 µM), hits mostly activators; further: nearly all actives have a fitted effect of over 55% in size
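Yeast A-beta toxicity model in growth medium with pinned compounds, 48 h at 30 C; growth read as absorbance at 600 nm. Normalized to FeCl3/clioquinol equimolar mix (positive) and DMSO (negative).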
Mito fusion act: inhibitors of mitochondrial division or activators of mitochondrial fusion; Potency, µM (highest dose often 46.1 µM), for inactives: top-dose growth rescue (activation), usual class: activators; 320,000 tested, 0.23% active; S. cerevisiae fusion-defective mutant growth rescue, CellTiterGlo 48 h; further: % of control where 0% means no effect; nearly all actives have a fitted effect of over 45% in size
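Compounds are tested for their ability to restore growth of mitochondrial fusion-defective yeast strains at non-permissive 37C in YPEG medium over 48 hours. Viability is quantified by luciferase luminescence.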
An asterisk follows results filed as active; i = inactive; ? = inconclusive; · = no result shown; ! = repeats disagree. In the library only some 2.2% were active in any assay of this set; here they are far more common. The call rests on the fitted dose curve; in most records, active means well fitted curve in the direction sought with a large enough effect; inconclusive means small, poorly fitted or top-dose-only effect, or another doubt; inactive means no such curve, though single readings can be large; an effect the other way counts as inactive or inconclusive. Potency means the concentration at half of the fitted maximal effect.

SMILES	TDP43 rescue	aSyn rescue	FUS suppressor	Abeta rescue	Mito fusion act
O=Cc1cn(Cc2cccc([N+](=O)[O-])c2)c2ccccc12	28%	8%	·	i	14%
COC(=O)C1=C(c2ccc(OC(F)(F)F)cc2)C[C@@H]2CC[C@H]1N2C(=O)NCc1ccc(F)cc1	13µM*	12%	i	i	?
COC(=O)C1=C(c2ccc(-c3ccccc3)c(F)c2)C[C@@H]2CC[C@H]1N2C(=O)NCCCOC(C)C	23%	11%	?	i	?
COC(=O)C1=C(c2ccccc2OCc2ccccc2)C[C@@H]2CC[C@H]1N2C(=O)NCc1ccc(Cl)cc1	?	13%	32µM*	i	?
CSc1ccc(C(c2c(O)c3ccccc3oc2=O)c2c(C)n(C)n(-c3ccccc3)c2=O)cc1 (configuration not stated)	-17%	12%	?	i	13%
Oc1ccc(-[n+]2c(-c3ccccc3)cc(-c3ccccc3)cc2-c2ccccc2)cc1	-5%	-8%	i	i	10%
O=c1[nH]cc(F)c(=O)[nH]1	0%	9%	i	i	2.9µM*!
NCCCNCCSP(=O)(O)O	·	-11%	·	·	-34%
Cc1oc(-c2ccccc2)nc1CN1C(=O)C(C)N=C(c2ccccc2F)c2cc(Cl)ccc21 (configuration not stated)	?	-29%	i	i	25%
COC(=O)C1=C(c2ccc3ccccc3c2)C[C@@H]2CC[C@H]1N2C(=O)NC1Cc2ccccc2C1	?	0%	?	i	?
C[C@@H]1CCCCO[C@H](CN(C)Cc2ccccc2)[C@@H](C)CN([C@H](C)CO)C(=O)c2cc(NC(=O)c3ccccc3)ccc2O1	?	5%	i	i	·
C[C@H]1CC[C@@]2(C)[C@@H](CC[C@@H]3[C@@H]2CC[C@]2(C)[C@@H](O)CC[C@@H]32)C1	24%	?	i	i	13µM*
C=C(C=O)CC1CC(O)[C@]2(C)OC3CC4OC5C[C@]6(C)O[C@]7(C)CCC8OC9C[C@]%10(C)OC%11C(C)=CC(=O)OC%11CC%10OC9C[C@@H](C)C8OC7CC6O[C@]5(C)CC5OC5C4OC3CC2O1 (some centres not stated)	3.2µM*	5%	i	i	-10%
O=C(NCc1ccc2c(c1)CCN2C(=O)c1ccccc1)Nc1cccc(C(F)(F)F)c1	-32%	·	i	i	·
S=P(c1ccccc1)(c1ccccc1)c1cnc2ccccn12	·	·	22µM*	·	·
COc1cccc(CNC(=O)c2cc3c(-c4ccccc4F)nn(C)c3s2)c1	?	·	?	i	·
C[C@]12CCC3C(CC[C@H]4C[C@H](O)CC[C@]34C)C1CC[C@@H]2C(=O)CO (some centres not stated)	·	19%	·	·	18µM*
O=c1[nH]cc(N(CCCl)CCCl)c(=O)[nH]1	·	·	i	·	·
Cc1cc([C@@H]2CCCN2C)on1	·	2%	·	·	-30%
CCOC(=O)[C@]12Cc3ccccc3[C@H]1N(C)C(=O)c1cc(OC)ccc12	35µM*	4%	i	i	·
O=C1NCCOC(=O)[C@@H](Cc2ccc(F)cc2)CC/C=C/C[C@H]1CC(=O)N(CCO)Cc1ccccc1	19%	?	i	i	·
Oc1ccccc1-[n+]1c(-c2ccccc2)cc(-c2ccccc2)c(O)c1-c1ccccc1	5%	4%	?	i	11µM*
CC(=O)C1CCC2C3C(N4CC4)CC4=CC(=O)CCC4(C)C3CCC12C (configuration not stated)	12%	0%	·	i	·
COC(=O)C1=C(c2cccc3c2S(=O)(=O)c2ccccc2-3)C[C@@H]2CC[C@H]1N2C(=O)N1CCc2cc(OC)c(OC)cc2C1	?	0%	20µM*	i	-12%
